Sampled rows, rich in hits. Any-hit rate of the full collection: about 3.3%.
PHOSPHO1 inh: PubChem AID 1565. recombinant PHOSPHO1, absorbance phosphatase assay. inhibition, % at 13.3 µM. hit rate 1.1% among 290,000; in the data active = inhibition above about 60%
Efflux pump mplx: inhibitors of Candida efflux pumps in yeast, primary screen, S. cerevisiae, Nile Red, multiplex; hit rate 0.44% among 330,000; S. cerevisiae Candida pump triplex; inhibition, % at 10 µM;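 active = plate passing quality check with inhibition over a set limit, or well fluorescence over plate mean plus 4 SD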;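 also: Nile Red retained in pooled yeast measured as flow cytometry median fluorescence; higher means more Nile Red kept so more efflux inhibition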
Calb FLC: C. albicans growth inhibition with fluconazole, primary screen, CaCi-2 strain, Alamar Blue fluorescence | C. albicans CaCi-2 (fluconazole-resistant clinical isolate) + fluconazole, 48 h | growth inhibition, % (no concentration beside the values) | hit rate 0.57% among 300,000;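 active = growth inhibition above about 58% in most replicates, limit read from the data, passing the limit was not always enough; inconclusive = exactly half the replicates above a set limit; inactive = most replicates below a set limit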;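 also: all wells also contain fluconazole at 8 µg/ml as a sub-toxic cotreatment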
Cardio protect: cardioprotection against H2O2-induced cell death, primary screen, uHTS, H9c2 cells, ATPLite luminescence | H9c2 cardiomyocytes, H2O2 injury protection, 2 h | protection from H2O2 cell death, % at 20 µM | hit rate 0.63% among 360,000;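 active = compounds giving at least 50% protection of heart cells from peroxide-induced death in the single-dose screen, raw or plate-pattern-corrected value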
KCC2 mod: KCC2 cotransporter modulators, thallium flux, primary screen, cell-based, HEK293 KCC2, FluoZin-2 fluorescence, MLSMR; B-score of Tl+ flux slope (higher = more flux/activation; lower = inhibition) at 10 µM; KCC2 cells, thallium flux FluoZin-2 fluorescence; hit rate 2.2% among 190,000; AID 1456, 2008; Solute carrier family 12 member 5 (Homo sapiens), Q9H2X9;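 active = thallium flux slope and its plate-corrected score both differing from the plate sample mean at a set confidence after two filtering rounds, in either direction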;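 also: slope of fluorescence scaled to starting intensity during 10 to 20 s after thallium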
Target sequence (Q9H2X9 whole entry, looked up): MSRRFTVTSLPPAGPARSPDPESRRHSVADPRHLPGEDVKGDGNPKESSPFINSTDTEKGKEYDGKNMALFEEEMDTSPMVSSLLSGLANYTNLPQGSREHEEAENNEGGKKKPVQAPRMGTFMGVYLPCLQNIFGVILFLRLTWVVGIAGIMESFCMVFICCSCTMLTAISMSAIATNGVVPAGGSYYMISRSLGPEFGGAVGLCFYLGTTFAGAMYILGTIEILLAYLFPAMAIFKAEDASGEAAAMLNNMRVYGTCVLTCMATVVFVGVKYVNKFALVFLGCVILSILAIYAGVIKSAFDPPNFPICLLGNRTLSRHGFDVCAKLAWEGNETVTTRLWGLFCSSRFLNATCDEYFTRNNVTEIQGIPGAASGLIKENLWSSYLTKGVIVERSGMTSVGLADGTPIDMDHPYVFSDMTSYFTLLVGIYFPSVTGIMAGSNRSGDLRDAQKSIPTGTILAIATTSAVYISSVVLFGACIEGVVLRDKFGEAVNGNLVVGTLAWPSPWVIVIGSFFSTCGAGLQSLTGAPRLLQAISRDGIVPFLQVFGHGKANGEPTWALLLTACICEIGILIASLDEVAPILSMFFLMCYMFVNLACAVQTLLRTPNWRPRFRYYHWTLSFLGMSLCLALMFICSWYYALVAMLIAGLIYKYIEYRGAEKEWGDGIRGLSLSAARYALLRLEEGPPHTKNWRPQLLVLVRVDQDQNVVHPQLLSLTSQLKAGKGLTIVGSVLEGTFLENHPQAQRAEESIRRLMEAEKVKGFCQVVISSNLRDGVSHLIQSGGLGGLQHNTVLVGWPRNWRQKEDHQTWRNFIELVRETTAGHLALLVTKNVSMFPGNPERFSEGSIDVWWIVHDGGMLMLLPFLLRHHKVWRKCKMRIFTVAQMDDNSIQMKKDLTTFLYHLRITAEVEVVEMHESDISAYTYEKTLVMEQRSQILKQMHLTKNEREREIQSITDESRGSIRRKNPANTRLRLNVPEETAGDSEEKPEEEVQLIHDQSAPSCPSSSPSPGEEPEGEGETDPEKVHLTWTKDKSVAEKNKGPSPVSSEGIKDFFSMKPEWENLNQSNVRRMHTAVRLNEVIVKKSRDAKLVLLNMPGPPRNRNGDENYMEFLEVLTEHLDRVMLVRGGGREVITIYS
Hits are given with their value; – = inactive; ? = inconclusive; · = no result given.

SMILES	PHOSPHO1 inh	Efflux pump mplx	Calb FLC	Cardio protect	KCC2 mod
CC(=O)Nc1cccc(-c2csc(Nc3ccc(C)cn3)n2)c1	–	–	91	–	–
COCCN(C(=O)CSc1nnc(-c2cccc(C)c2)n1C)c1c(N)n(Cc2ccccc2)c(=O)[nH]c1=O	–	–	112.7	–	–
COc1ccc(-c2cc(C(=O)N(C)Cc3nc4ccccc4c(=O)[nH]3)c3ccccc3n2)cc1OC	·	–	·	66.2	·
O=c1/c(=C\c2cc([N+](=O)[O-])cc([N+](=O)[O-])c2O)sc2nc3ccccc3n12	67	–	·	–	-3.3
Cc1ccc(C(=O)CCC(=O)OCC(=O)N2c3ccccc3NC(=O)C2(C)C)cc1	·	·	·	–	·
CCn1cc(C(=O)N2CCc3ccccc32)c(=O)c2cc(S(=O)(=O)N(C)C3CCCCC3)ccc21	–	–	–	63	–
O=C(NN1C(=O)/C(=C/C=C/c2ccccc2)SC1=S)c1ccncc1	–	–	–	–	–
COc1ccc([C@H]2CC(=O)C=C(c3ccc(CNC(=O)OC(C)(C)C)cc3)C2)cc1	·	–	·	–	·
CC(/C=N/NC(=O)c1ccc(Cn2cc([N+](=O)[O-])cn2)o1)=C\c1ccccc1	–	–	–	–	·
CC(=O)SC(C[N+](=O)[O-])c1cn(C(C)=O)c2ccccc12 (configuration not stated)	62.6	–	111.6	–	–
CC(=O)N1CCC(=NNC(=O)c2cc3ccccc3cc2O)CC1	–	–	82	–	·
Cc1ccnc(NC(=O)c2cccc(S(=O)(=O)NCc3ccccc3)c2)c1	·	–	–	–	·
COc1ccc(N2CC(NC(=O)c3ccc4ccccc4c3)CC2=O)cc1OC (configuration not stated)	·	–	–	–	·
Cc1cccc(C(=O)OCC(=O)N2CCCCCC2)c1O	·	–	·	–	·
CC(C)(C)c1ccc(C(=O)NC(=S)Nc2nc3c(s2)CCCC3)cc1	–	–	–	–	12.4
O=C(Nc1cccc(NC(=O)c2ccc(Cl)cc2)n1)c1ccc(Cl)cc1	–	–	–	–	·
CN1C(=O)CSc2ccc(NC(=O)N3CCN(c4ccccn4)CC3)cc21	–	–	–	57	–
O=C(c1ccccc1)c1ccc2nc(N3CCN(C(=O)c4ccco4)CC3)c3nncn3c2c1	–	–	–	83.6	–
COc1ccc(C2C(C(=O)c3ccco3)=C(O)C(=O)N2CC2CCCO2)c(OC)c1 (configuration not stated)	–	–	–	–	·
S=c1[nH]cc(-c2ccccc2)n1-c1ccccc1Cl	–	–	–	–	–
CC1CCC(NC(=O)CCNC(=O)c2ccccc2)CC1 (configuration not stated)	–	–	106.9	–	–
N#CCCN(Cc1ccccc1)C(=S)NC(=O)c1ccccc1	–	–	–	–	·
CC1(C)CCc2cc(-c3ccnc(=S)[nH]3)ccc2O1	–	–	–	–	·
CCOc1ccc(S(=O)(=O)N2CCC(C(=O)NCc3ccccn3)CC2)cc1C	–	–	–	–	·
S=C(NCCc1ccccc1)Nc1ccc(Cl)cc1	–	–	–	–	–
SMILES	PHOSPHO1 inh	Efflux pump mplx	Calb FLC	Cardio protect	KCC2 mod
CC(=O)c1cccc(NC(=O)C(Sc2ncnc3ccccc23)c2ccccc2)c1 (configuration not stated)	–	–	–	–	–
Cc1cccc(NC(=O)CN(C)C(=O)/C=C/c2ccccc2)c1C	·	·	·	–	·
COc1cc2oc3ccc(C#Cc4ccccn4)cc3c(=O)c2cc1OC	·	–	–	66	·
O=C(COc1ccc(Cl)cc1)NCc1n[nH]c(=O)c2ccccc12	·	–	–	80.8	·
COc1cc(C(=S)N2CCOCC2)cc(Br)c1OS(=O)(=O)c1ccccc1	·	–	–	–	·
O=C(c1ccc(-n2cccn2)cc1)N1CCN(c2ncccc2C(F)(F)F)CC1	–	–	–	–	·
COc1cc(/C=N/NC(=O)c2sc(N)c(C#N)c2C)ccc1O	–	–	–	54	–
Cc1ccc(C)c(NC(=O)C(Sc2nc3ccccc3c(=O)n2CC(C)C)c2ccccc2)c1 (configuration not stated)	–	–	–	80	–
Cc1cccc(OC(=O)n2c(=S)oc3cc(Cl)ccc32)c1	–	–	·	–	4.75
COc1ccc(NS(=O)(=O)c2cccc(C(=O)NCCCn3ccnc3)c2)cc1	·	–	–	–	·
O=c1c2cccc3c2c(nn1CN1CCOCC1)-c1ccccc1-3	–	–	–	75.4	–
CN(C)c1ncc(S(=O)(=O)c2ccc(Cl)cc2)c(-c2ccc(Cl)cc2Cl)n1	–	–	–	–	–
CN(C)c1ccc(-c2n(C)c3ccccc3[n+]2C)cc1	–	–	101.7	–	·
O=C(CSc1nnc2scc(-c3ccccc3)n12)N1CCN(Cc2ccccc2)CC1	–	–	–	–	–
CC(C)n1c(=S)[nH]c2ccccc2c1=O	–	–	–	–	37.5
O=C(Nc1ccccc1N1CCOCC1)c1cc(F)cc(F)c1	–	–	97	–	–
O=C(O)CCN(CC(=O)c1ccc(Cl)cc1)S(=O)(=O)c1ccc([N+](=O)[O-])cc1	·	–	·	–	·
O=C(CCC1CCCN(C(=O)c2cc3ccccc3o2)C1)NCc1ccc(F)c(F)c1 (configuration not stated)	·	–	–	–	·
CC1(C)CC2(CC(c3ccccc3F)c3cc(Cl)c(O)cc3O2)NC(=S)N1 (configuration not stated)	–	–	?	–	–
CN(C)c1ccc(C(=S)N2CCOCC2)cc1Br	101	–	–	–	–
CCCCCCCCNCCS(=O)(=O)NN1CCOCC1	·	–	·	–	·
O=c1c(/C=N/Nc2ccccc2)c(Sc2nnnn2-c2ccccc2)nc2ccccn12	93.0	·	·	–	–
COc1ccc(O)c(/C=N/Nc2nc(C)cc(-c3ccccc3)n2)c1	·	–	–	66	·
CC(=O)c1ccc(S(=O)(=O)N(CC(=O)NC2CC2)Cc2ccc(F)cc2)cc1	·	·	·	–	·
Cc1cccc(NC(=O)c2nc[nH]c2C(=O)NCCN(CCNC(=O)c2[nH]cnc2C(=O)Nc2cccc(C)c2)CCNC(=O)c2[nH]cnc2C(=O)Nc2cccc(C)c2)c1	·	–	·	–	·
SMILES	PHOSPHO1 inh	Efflux pump mplx	Calb FLC	Cardio protect	KCC2 mod
CCNC(=S)N/N=C1\C(=O)c2cccc3cccc1c23	–	–	–	–	24.1
O=C(CCS(=O)(=O)c1ccc(Cl)cc1)Nc1nc(-c2cccnc2)cs1	–	–	–	–	·
CC(OC(=O)CCN1C(=O)C2CC=CCC2C1=O)C(=O)Nc1cccc(C#N)c1 (configuration not stated)	·	–	–	–	·
COc1ccc(C(=O)NC(=S)N2CCCC2)cc1	–	–	–	–	·
COc1ccc(C(NC(=O)C(C)C)c2ccc3cccnc3c2O)cc1 (configuration not stated)	–	–	86	–	–
COCCCNC(=O)c1csc([C@H]2C[C@H](O)[C@@H](CO)O2)n1	·	·	·	–	·
COc1cc(O)c(C=NN2C(=O)CSC2=S)c(OC)c1	·	·	·	62	·
Nc1ccc(C(=O)c2cccs2)cc1[N+](=O)[O-]	–	–	126	–	–

Screens deposited in PubChem BioAssay by several laboratories.
